# According to the supplement of paper PMC12282887:
# ± gives the standard deviation of the averaged measurements.
# Tests used:
# Assay in all cases: promoter activity interaction Z-score (Lux/OD deviation from empty-vector control); higher = stronger promoter induction by the compound
# [1] = system: E. coli BW25113 acrABp lux reporter
# How it was run: (§1)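 E. coli BW25113 (wild type or marA, soxS or rob deletion) carrying low-copy luxCDABE promoter reporters grew in 40 µl LB Lennox in 384-well plates at 37°C. Each compound was tested at four 1:2 dilutions in biological duplicates. OD600 and luminescence were read every 30 min for 12 h. Areas were taken over 0–8 h (wild type) or 1–9 h (mutants), and wells below 10% of median growth area were removed. The score is the Z-transformed residual of growth-normalised luminescence fitted against the empty-vector control.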
# [2] = system: E. coli BW25113 marRABp lux reporter
# How it was run: as §1
# [3] = system: E. coli BW25113 micFp lux reporter
# How it was run: as §1
# [4] = system: E. coli BW25113 ompFp lux reporter
# How it was run: as §1
# [5] = system: E. coli BW25113 robp lux reporter
# How it was run: as §1
# [6] = system: E. coli BW25113 soxSp lux reporter
# How it was run: as §1
# [7] = system: E. coli BW25113 tolCp lux reporter
# How it was run: as §1
# [8] = 14.6 µg/ml, genetic background: wild type
# [9] = 14.6 µg/ml, genetic background: ΔmarA
# [10] = 14.6 µg/ml, genetic background: Δrob
# [11] = 14.6 µg/ml, genetic background: ΔsoxS
# [12] = 29.3 µg/ml, genetic background: wild type
# [13] = 29.3 µg/ml, genetic background: ΔmarA
# [14] = 29.3 µg/ml, genetic background: Δrob
# [15] = 29.3 µg/ml, genetic background: ΔsoxS
# [16] = 58.6 µg/ml, genetic background: wild type
# [17] = 58.6 µg/ml, genetic background: ΔmarA
# [18] = 58.6 µg/ml, genetic background: Δrob
# [19] = 58.6 µg/ml, genetic background: ΔsoxS
# [20] = 117.2 µg/ml, genetic background: wild type
# [21] = 117.2 µg/ml, genetic background: ΔmarA
# [22] = 117.2 µg/ml, genetic background: Δrob
# [23] = 117.2 µg/ml, genetic background: ΔsoxS
smiles,measurement,setting,value
c1ccc2[nH]ccc2c1 [Indole],promoter activity interaction Z-score,[1]; [8],0.275 ± 0.27
same,promoter activity interaction Z-score,[1]; [9],0.599 ± 0.24
same,promoter activity interaction Z-score,[1]; [10],0.275 ± 0.17
same,promoter activity interaction Z-score,[1]; [11],0.000826 ± 0.08
same,promoter activity interaction Z-score,[1]; [12],0.165 ± 0.071
same,promoter activity interaction Z-score,[1]; [13],0.0409 ± 0.28
same,promoter activity interaction Z-score,[1]; [14],0.281 ± 0.18
same,promoter activity interaction Z-score,[1]; [15],0.463 ± 0.32
same,promoter activity interaction Z-score,[1]; [16],-0.112 ± 0.29
same,promoter activity interaction Z-score,[1]; [17],0.00303 ± 0.77
same,promoter activity interaction Z-score,[1]; [18],-0.21 ± 0.23
same,promoter activity interaction Z-score,[1]; [19],-0.312 ± 0.055
same,promoter activity interaction Z-score,[1]; [20],0.167 ± 0.52
same,promoter activity interaction Z-score,[1]; [21],-0.375 ± 0.025
same,promoter activity interaction Z-score,[1]; [22],-0.278 ± 0.012
same,promoter activity interaction Z-score,[1]; [23],0.0661 ± 0.25
same,promoter activity interaction Z-score,[2]; [8],0.304 ± 0.29
same,promoter activity interaction Z-score,[2]; [9],0.3765 ± 0.00083
same,promoter activity interaction Z-score,[2]; [10],0.103 ± 0.22
same,promoter activity interaction Z-score,[2]; [11],0.259 ± 0.025
same,promoter activity interaction Z-score,[2]; [12],0.16 ± 0.016
same,promoter activity interaction Z-score,[2]; [13],0.41 ± 0.022
same,promoter activity interaction Z-score,[2]; [14],0.118 ± 0.27
same,promoter activity interaction Z-score,[2]; [15],0.258 ± 0.2
same,promoter activity interaction Z-score,[2]; [16],0.085 ± 0.049
same,promoter activity interaction Z-score,[2]; [17],-0.158 ± 0.041
same,promoter activity interaction Z-score,[2]; [18],-0.0769 ± 0.035
same,promoter activity interaction Z-score,[2]; [19],-0.0326 ± 0.017
same,promoter activity interaction Z-score,[2]; [20],0.965 ± 0.34
same,promoter activity interaction Z-score,[2]; [21],0.558 ± 0.15
same,promoter activity interaction Z-score,[2]; [22],0.0948 ± 0.28
same,promoter activity interaction Z-score,[2]; [23],0.629 ± 0.47
same,promoter activity interaction Z-score,[3]; [8],-0.0516 ± 0.12
same,promoter activity interaction Z-score,[3]; [9],0.0327 ± 0.011
same,promoter activity interaction Z-score,[3]; [10],0.00243 ± 0.044
same,promoter activity interaction Z-score,[3]; [11],0.0247 ± 0.094
same,promoter activity interaction Z-score,[3]; [12],-0.0146 ± 0.021
same,promoter activity interaction Z-score,[3]; [13],-0.0163 ± 0.074
same,promoter activity interaction Z-score,[3]; [14],0.00613 ± 0.19
same,promoter activity interaction Z-score,[3]; [15],0.586 ± 0.069
same,promoter activity interaction Z-score,[3]; [16],0.0628 ± 0.13
same,promoter activity interaction Z-score,[3]; [17],-0.00313 ± 0.016
same,promoter activity interaction Z-score,[3]; [18],-0.138 ± 0.18
same,promoter activity interaction Z-score,[3]; [19],0.204 ± 0.28
same,promoter activity interaction Z-score,[3]; [20],0.516 ± 0.39
same,promoter activity interaction Z-score,[3]; [21],-0.0638 ± 0.0022
same,promoter activity interaction Z-score,[3]; [22],0.0554 ± 0.19
same,promoter activity interaction Z-score,[3]; [23],0.622 ± 0.087
same,promoter activity interaction Z-score,[4]; [8],0.322 ± 0.069
same,promoter activity interaction Z-score,[4]; [9],0.511 ± 0.0093
same,promoter activity interaction Z-score,[4]; [10],0.571 ± 0.51
same,promoter activity interaction Z-score,[4]; [11],0.225 ± 0.49
same,promoter activity interaction Z-score,[4]; [12],0.195 ± 0.09
same,promoter activity interaction Z-score,[4]; [13],0.309 ± 0.31
same,promoter activity interaction Z-score,[4]; [14],0.788 ± 0.39
same,promoter activity interaction Z-score,[4]; [15],0.734 ± 0.24
same,promoter activity interaction Z-score,[4]; [16],0.0808 ± 0.21
same,promoter activity interaction Z-score,[4]; [17],-0.0711 ± 0.22
same,promoter activity interaction Z-score,[4]; [18],-0.121 ± 0.61
same,promoter activity interaction Z-score,[4]; [19],-0.221 ± 0.36
same,promoter activity interaction Z-score,[4]; [20],0.63 ± 0.055
same,promoter activity interaction Z-score,[4]; [21],0.332 ± 0.29
same,promoter activity interaction Z-score,[4]; [22],0.341 ± 0.29
same,promoter activity interaction Z-score,[4]; [23],0.406 ± 0.096
same,promoter activity interaction Z-score,[5]; [8],0.568 ± 0.58
same,promoter activity interaction Z-score,[5]; [9],1.11 ± 0.29
same,promoter activity interaction Z-score,[5]; [10],0.842 ± 0.094
same,promoter activity interaction Z-score,[5]; [11],0.694 ± 0.19
same,promoter activity interaction Z-score,[5]; [12],0.773 ± 0.055
same,promoter activity interaction Z-score,[5]; [13],1.1 ± 0.014
same,promoter activity interaction Z-score,[5]; [14],0.598 ± 0.34
same,promoter activity interaction Z-score,[5]; [15],0.773 ± 0.2
same,promoter activity interaction Z-score,[5]; [16],-0.0581 ± 0.17
same,promoter activity interaction Z-score,[5]; [17],0.148 ± 0.5
same,promoter activity interaction Z-score,[5]; [18],0.569 ± 0.13
same,promoter activity interaction Z-score,[5]; [19],0.0833 ± 0.58
same,promoter activity interaction Z-score,[5]; [20],0.0933 ± 0.09
same,promoter activity interaction Z-score,[5]; [21],0.0401 ± 0.093
same,promoter activity interaction Z-score,[5]; [22],-0.335 ± 0.55
same,promoter activity interaction Z-score,[5]; [23],0.0103 ± 0.36
same,promoter activity interaction Z-score,[6]; [8],0.0112 ± 0.045
same,promoter activity interaction Z-score,[6]; [9],-0.0857 ± 0.076
same,promoter activity interaction Z-score,[6]; [10],-0.0709 ± 0.072
same,promoter activity interaction Z-score,[6]; [11],0.0403 ± 0.38
same,promoter activity interaction Z-score,[6]; [12],-0.034 ± 0.11
same,promoter activity interaction Z-score,[6]; [13],0.0579 ± 0.018
same,promoter activity interaction Z-score,[6]; [14],-0.0043 ± 0.038
same,promoter activity interaction Z-score,[6]; [15],0.238 ± 0.052
same,promoter activity interaction Z-score,[6]; [16],-0.0963 ± 0.0079
same,promoter activity interaction Z-score,[6]; [17],-0.00367 ± 0.068
same,promoter activity interaction Z-score,[6]; [18],-0.169 ± 0.082
same,promoter activity interaction Z-score,[6]; [19],-0.175 ± 0.24
same,promoter activity interaction Z-score,[6]; [20],-0.134 ± 0.044
same,promoter activity interaction Z-score,[6]; [21],-0.1992 ± 0.0019
same,promoter activity interaction Z-score,[6]; [22],-0.22 ± 0.15
same,promoter activity interaction Z-score,[6]; [23],-0.0773 ± 0.035
same,promoter activity interaction Z-score,[7]; [8],0.801 ± 1.5
same,promoter activity interaction Z-score,[7]; [9],0.744 ± 0.49
same,promoter activity interaction Z-score,[7]; [10],-0.506 ± 0.39
same,promoter activity interaction Z-score,[7]; [11],-0.474 ± 0.23
same,promoter activity interaction Z-score,[7]; [12],-0.36 ± 0.35
same,promoter activity interaction Z-score,[7]; [13],0.821 ± 1.3
same,promoter activity interaction Z-score,[7]; [14],0.287 ± 0.068
same,promoter activity interaction Z-score,[7]; [15],2.02 ± 0.35
same,promoter activity interaction Z-score,[7]; [16],-0.246 ± 0.9
same,promoter activity interaction Z-score,[7]; [17],0.0426 ± 0.17
same,promoter activity interaction Z-score,[7]; [18],-0.244 ± 0.44
same,promoter activity interaction Z-score,[7]; [19],1.06 ± 0.6
same,promoter activity interaction Z-score,[7]; [20],-0.0345 ± 0.59
same,promoter activity interaction Z-score,[7]; [21],-0.841 ± 0.13
same,promoter activity interaction Z-score,[7]; [22],-1.12 ± 0.97
same,promoter activity interaction Z-score,[7]; [23],-0.0289 ± 0.16
